Bioassay records (PubChem BioAssay)
Compounds with a hit are over-represented: about 4.6% of the library has one in this group of screens.
ADAM17 inh: inhibitors of human ADAM17. inhibition, % at 6.95 µM. P78536. hit rate 0.83% among 370,000. recombinant ADAM17, EDANS/DABCYL FRET peptide cleavage;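 active = inhibition above the mean of compounds lying between control limits plus 3 SD, set per campaign, cut at about 8.5% in these data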;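 also: 0% = DMSO-only wells as the low control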
Target sequence (P78536 215-824 limits assumed): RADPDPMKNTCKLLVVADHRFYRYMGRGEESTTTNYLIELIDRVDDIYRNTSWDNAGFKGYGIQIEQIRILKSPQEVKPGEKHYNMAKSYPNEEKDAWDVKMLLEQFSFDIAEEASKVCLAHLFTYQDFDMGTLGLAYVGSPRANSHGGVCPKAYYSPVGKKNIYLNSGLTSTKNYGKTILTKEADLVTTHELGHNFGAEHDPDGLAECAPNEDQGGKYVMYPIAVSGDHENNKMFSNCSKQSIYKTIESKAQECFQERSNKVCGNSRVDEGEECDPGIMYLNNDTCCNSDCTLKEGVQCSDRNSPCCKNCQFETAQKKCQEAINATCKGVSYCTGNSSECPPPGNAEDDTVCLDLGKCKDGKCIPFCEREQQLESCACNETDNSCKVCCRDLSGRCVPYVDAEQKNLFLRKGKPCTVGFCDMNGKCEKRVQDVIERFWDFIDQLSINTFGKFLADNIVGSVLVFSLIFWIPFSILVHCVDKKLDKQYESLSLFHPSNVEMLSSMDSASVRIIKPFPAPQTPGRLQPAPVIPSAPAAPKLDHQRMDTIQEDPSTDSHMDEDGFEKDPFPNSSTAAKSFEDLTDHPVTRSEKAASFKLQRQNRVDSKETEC
FAS TE block: inhibitors of human fatty acid synthase thioesterase domain; P49327; AID 602261; recombinant FAS-TE, OMFH fluorogenic substrate, fluorescence endpoint; inhibition, % at 15 µM; hit rate 0.67% among 360,000;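 active = compounds whose normalised, plate-corrected inhibition of enzyme fluorescence in the single-dose primary screen is 50% or more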;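 also: 0% = DMSO with enzyme and 100% = substrate without enzyme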
proKLK7 act: activates the human kallikrein-7 zymogen | P49862 | purified proKLK7, EDANS-DABCYL substrate fluorescence; 100% is mature enzyme control, 0% vehicle | activation, % at 7 µM | hit rate 0.9% among 370,000;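 active = activation above the mean of all tested compounds plus 3 SD, computed per campaign excluding outliers beyond control limits, cut at about 13% in these data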
NR3A LBD binder: modulators (binders) of human NR3A ligand-binding domain | NR3A LBD differential scanning fluorimetry, Tm shift; 0% = protein alone, 100% = glycine-bound protein | Tm shift relative to glycine control, % at 25 µM | hit rate 2.5% among 340,000;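 active = melting temperature shift of at least 10% of the positive control shift, at one fixed dose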
ADAM10 inh: inhibitors of human ADAM10. hit rate 0.62% among 370,000. AID 720582. recombinant ADAM10, EDANS/DABCYL FRET peptide cleavage, 3 h. inhibition, % at 7 µM. O14672;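 active = inhibition above a per-campaign cutoff equal to the mean of compounds falling between control-based bounds plus 3 SD, cut at about 20% in these data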;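 also: 0% = DMSO wells while the 100% control is not disclosed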
* hit, by the source's call; i = inactive; / = not tested or not shown.

SMILES	ADAM17 inh	FAS TE block	proKLK7 act	NR3A LBD binder	ADAM10 inh
O=C(CSc1nc2ccc(NC(=O)CSc3nnnn3Cc3ccccc3)cc2s1)Nc1ccccc1	-2	1	0	17*	2
CC(C)(C)S(=O)N1C[C@H]2CC(=O)C(CCO)=C2[C@@H]1CCO (some centres undefined)	0	/	0	/	1
CC(C)(C)c1cc(C(=O)N/N=C/c2ccncc2)n[nH]1	1	-4	0	468*	4
Cc1ccc(NC(=S)Nc2ccc(C(C)C)cc2)cc1S(=O)(=O)N1CCCCCC1	4	25	0	28*	12
CC[C@H](CCCCCC#N)CCC(=O)N(c1ccccc1)c1ccccc1	4	/	-1	/	5
COc1ccc(-c2nc(N=Nc3ccc(O)cc3)n[nH]2)cc1	7	-4	-1	13*	13
CCCCC(CC)Cn1c(N)c(C#N)c2nc3ccccc3nc21 (centres undefined)	-47	-21	-4	11*	-155
Oc1ccc(Nc2nc(-c3ccccc3)nc3ccccc23)cc1	/	3	/	42*	/
Cc1ccc(N2C(=O)C3N=NN(CC(=O)N4N=C(c5ccccc5)CC4c4ccccc4)C3C2=O)cc1 (centres undefined)	1	27	-1	2	12
CCOC(=O)/C(C#N)=C1/C=CN(c2ccccc2)C=N1	6	0	0	14*	7
O=C(CCCNC(=O)c1ccc(Cl)cc1)Nc1cccc(S(=O)(=O)N2CCCCC2)c1	0	9	1	-3	4
O=S(=O)(Nc1cc(Cl)ccc1-n1cncn1)c1ccccc1Cl	-3	-6	0	-3	-14
CCc1ccccc1NS(=O)(=O)c1ccc2[nH]cc(C(=O)NC3CCCC3)c(=O)c2c1	0	24	-1	11*	-1
Cc1ccc(C(=O)O)cc1-c1ccc(C=C2C(=O)c3ccccc3C2=O)o1	-3	1	0	10*	-8
COC(=O)C1=CNC=C(C(=O)OC)C1c1cccc2ccccc12	-444	1	-1	0	i
COc1ccc(NC(=O)Nc2nnc(-c3ccco3)s2)cc1	-1	1	0	6	4
O=C(COc1ccccc1)N1CCN(C(=O)c2cccs2)CC1	-1	-6	0	0	9
Nc1nonc1-n1nnc(C(=O)N/N=C/c2ccoc2)c1CSc1ccc(Cl)cc1	-4	16	-1	35*	3
O=C(OCc1c(-c2ccccc2)ncc2ccccc12)c1ccc(F)cc1	-3	35	1	14*	-6
CC(C)N(C(=O)/C=C/c1cccc([N+](=O)[O-])c1)C(C)C	0	4	0	-1	-1
O=C(Nc1ccsn1)c1ccc(Cl)cc1Cl	-6	-4	1	10*	-2
O=C(O)c1cc(NC(=O)c2ccc3c(c2)C(=O)N(Cc2ccccc2)C3=O)cc(C(=O)O)c1	-3	11	-1	14*	-8
CCc1ccc(NC(=O)COc2ccc(/C=C(/C#N)c3nc4ccccc4[nH]3)cc2OC)cc1	-12	-6	-15	30*	-31
O=C(/C=C/c1cccs1)Nc1ccc(N2CCOCC2)c(S(=O)(=O)Nc2cc(Cl)ccc2Cl)c1	-1	25	0	10*	-6
O=C(CCNS(=O)(=O)c1ccccc1)N1CCN(c2ccccc2F)CC1	3	-1	0	-1	1
SMILES	ADAM17 inh	FAS TE block	proKLK7 act	NR3A LBD binder	ADAM10 inh
O=C(N/N=C/c1ccc(Cl)c([N+](=O)[O-])c1)c1cc(-c2ccc3c4c(cccc24)CC3)n[nH]1	-2	10	0	-2	-1
O=[N+]([O-])c1ccc2c(c1)CCCO[C@]21O[C@H](CCO)C[C@H](O)[C@H]1O	2	/	0	/	0
CC(C)CC(=O)Nc1ccc2nn(-c3ccccc3)nc2c1	-294	13	3	-9	i
Cc1cccc(NC(=O)NNC(=O)c2sccc2-n2cccc2)c1	2	-4	0	13*	3
COc1cccc(N2CCN(CC(=O)NCc3cccc(OC)c3OC)CC2)c1	-3	/	0	/	-3
Cc1cccc(NC(=O)[C@@H]2CC(=O)O[C@@H]2c2ccccc2)c1C	-3	/	-1	/	-12
NS(=O)(=O)c1ccc(Nc2nc(-c3ccc(O)cc3)cs2)cc1	-4	15	0	3	-5
COc1ccc(CN2CCC(CNC(=O)NC3CCC(C)CC3)CC2)cc1 (centres undefined)	2	/	0	/	-8
CCOC(=O)CC[C@H]1CC[C@]2(CCCN(Cc3ccccc3)C2)O1	-5	/	-1	/	-10
O=S(=O)(c1ccc2nc(-c3ccccc3)[nH]c2c1)N1CCN(c2cccc(Cl)c2)CC1	2	-5	-1	17*	2
Cc1cccc(Cn2cc(CN3CC(N(C)CCCOC(=O)c4cc(C)cc(C)c4)CS3(=O)=O)nn2)c1 (centres undefined)	-1	/	1	/	-2
COc1ccc(Nc2nc(NCc3ccco3)nc(N/N=C/c3ccccc3F)n2)cc1	4	24	0	16*	10
CN(C(=O)CCn1nnc(-c2cccs2)n1)C1CCCCC1	0	/	0	/	3
CC[C@]12c3[nH]c4ccc(Cl)cc4c3CCN1C(=O)[C@@H](CC(=O)NCC13CC4CC(CC(C4)C1)C3)C[C@@H]2C(=O)N1CCN(C(=O)c2ccco2)CC1	5	15	-1	2	35*
O=C(Nc1ccc(NC(=O)c2ccc3c(c2)OCCO3)cc1)c1ccccc1	-4	1	0	12*	-5
CCc1cc(/C(Cc2ccccn2)=N\O)c(O)cc1O	2	-22	-1	1	11
COc1ccc(NC(=O)N2CCC(N(C)CCC(C)C)CC2)cc1OC	0	/	0	/	0
C=CCN1C(=O)[C@@H](CC(=O)NCCC(C)C)[C@]2(C(=O)OCC)CCCCC/C=C/12	-2	/	1	/	-4
COc1ccc(/C=N/NC(=O)c2ccc(COCC(F)(F)C(F)F)cc2)cc1	-1	-1	0	12*	0
COC(=O)c1ccccc1NC(=S)NC(C)=O	-1	-1	0	-1	1
O=C(COC(=O)c1ccc(NS(=O)(=O)c2cccs2)cc1O)Nc1nc2ccccc2s1	4	0	0	19*	12
CCOC(=O)CSc1ccc(S(=O)(=O)N(C)C2CCCCC2)cc1[N+](=O)[O-]	6	25	0	-4	24*
O=C(Nc1ccc(NC(=O)c2cccc([N+](=O)[O-])c2)cc1)c1cccc([N+](=O)[O-])c1	0	20	-1	2	-2
Cc1cccc(-c2nnn3c2nc(NCCc2ccc(S(N)(=O)=O)cc2)c2ccccc23)c1	-17	-5	-1	33*	-38
COc1ccc(/C=C/C(=O)Nc2ccc(C(N)=O)cc2)cc1OC	-33	-3	-8	15*	-138
CC(=O)c1cc(-c2ccccc2)n(CC(=O)NCc2ccccc2)c1C	3	/	0	/	0
CC(C)C[C@H](NC(=O)c1nc[nH]c1C(=O)N[C@@H](CC(C)C)C(=O)OC(C)(C)C)C(=O)OCc1ccccc1	2	/	0	-31	6
O=C(CCc1nc(-c2ccccc2F)no1)NCCN1CCOCC1	4	-6	0	14*	4
